JMJD2A Tudor inh – blocks the human JMJD2A Tudor domain. O75164. AlphaScreen JMJD2A-Tudor / H3K4me3 peptide binding. Potency, µM (highest dose often 114 µM), inactives show top-dose activity change, negative = inhibition, usual class: inhibitors. actives 4.4% (n = 390,000). AID 504339; also: potency is read from the fitted curve at half-maximal effect; % is scaled to controls: 0 for no effect and ±100 for the full control effect; nearly all actives have a fitted effect of over 50% in size
KAT2A inh – inhibitors of human GCN5L2 histone acetyltransferase; Q92830; GCN5L2 HAT assay, ThioGlo1 CoA-SH fluorescence; Potency, µM (top dose mostly 58.9 µM), without a hit: top-dose activity change, negative = inhibition, usual class: inhibitors; actives 0.21% (n = 390,000); AID 504327; also: potency is read from the fitted curve at half-maximal effect; % is scaled to controls: 0 for no effect and ±100 for the full control effect
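qHTS, 1536-well. 20nM enzyme, pH 7.5 HEPES/EDTA/Tween-20 buffer; 15 min compound preinc., RT. Start: 75uM H3(1-25), 70uM AcCoA, 50uM ThioGlo1. Read Ex340/Em540 at t=0 (autofluorescence flag) and t=20 min.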
HP1b binding inh – blocks HP1-beta chromodomain binding to methylated histone tails; actives 0.56% (n = 390,000); P83916; AlphaScreen HP1-beta / biotin-H3K9me3 peptide binding; Potency, µM (doses to about 114 µM), for the others: top-dose activity change, negative = inhibition, hits mostly inhibitors; also: potency is read from the fitted curve at half-maximal effect; nearly all actives have a fitted effect of over 70% in size
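AlphaScreen: HP1-beta (50 nM) preformed 30 min with biotin-H3(1-18)K9me3 peptide (50 nM) in PBS pH 7.4, 0.01% Tween-20. Compound added for 30 min at RT, then streptavidin donor/nickel chelate acceptor beads (10 ug/mL) for 30 min.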
BAZ2B inh – blocks human BAZ2B; Potency, µM (top dose mostly 114 µM), for inactives: at the highest dose activity change, negative = inhibition, actives largely listed as inhibitors; AID 504333; actives 4.4% (n = 360,000); AlphaScreen BAZ2B-H3K14Ac peptide displacement; also: potency is read from the fitted curve at half-maximal effect; % is scaled to controls: 0 for no effect and ±100 for the full control effect; nearly all actives have a fitted effect of over 60% in size
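AlphaScreen displacement: compounds (up to 110uM) incubated 30 min at room temperature with a preformed 50 nM BAZ2B/50 nM biotinylated H3K14Ac peptide complex in PBS pH 7.4 with Tween-20. Donor and acceptor beads at 10 ug/mL final added, 20 min light-protected before reading.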
PLK1 PBD inh – inhibitors of human PLK1 polo-box domain binding. actives 2.8% (n = 360,000). P53350. Potency, µM, without a hit: max response, negative = inhibition, most hits filed as inhibitors. Plk1 PBD binding of FITC phosphopeptide, fluorescence polarization; also: potency is read from the fitted curve at half-maximal effect; series mostly up to about 57 µM; % is scaled to controls: 0 for no effect and ±100 for the full control effect; nearly all actives have a fitted effect of over 65% in size
PI5P4K alpha inh – inhibitors of human PI5P4K alpha | PI5P4Kalpha enzyme, ADP-Glo luminescence, 60 min; hits give low values | max response, % | actives 1.2% (n = 330,000) | AID 652105; active = max response of -50% or lower; inconclusive = between -30% and -50%; inactive = -30% or higher; also: value at the top dose of about 77 µM; % is scaled to controls: 0 for no effect and ±100 for the full control effect
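Reactions run in 0.038 M HEPES pH 7.4, 0.28 mM EGTA, 0.1% CHAPS and 5% DMSO, with PI5P4Kalpha, substrate, compound and 5 microM ATP final, one hour at room temperature. Readout is ADP-Glo luminescence.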
TbPYK inh – Trypanosoma brucei pyruvate kinase inhibition, cherry-pick confirmation | AID 720569 | Potency, µM (series often up to 76.9 µM), for inactives: at the highest dose activity change, negative = inhibition, usual class: inhibitors | shares compounds with PLK1 PBD inh | actives 67% (n = 890) | recombinant TbPYK, Kinase-Glo ATP luminescence; also: potency is read from the fitted curve at half-maximal effect; % is scaled to controls: 0 for no effect and ±100 for the full control effect; nearly all actives have a fitted effect of over 70% in size
TbPYK ADP-Glo – TbPYK inhibition, orthogonal confirmation. shares compounds with PLK1 PBD inh. recombinant TbPYK, ADP-Glo luminescence, 60 min. Potency, µM (top dose mostly 76.9 µM), for inactives: at the highest dose activity change, negative = inhibition, most hits filed as inhibitors. actives 62% (n = 890). AID 720584; also: potency is read from the fitted curve at half-maximal effect; % is scaled to controls: 0 for no effect and ±100 for the full control effect; nearly all actives have a fitted effect of over 75% in size
Starred values were filed as active, the others as inactive; u = inconclusive; x = not tested or not shown; [ ] = dose if it differs, or a comment. Rows were chosen to be rich in hits. Some 7% of all compounds tested hit in one or more screens of this group. Unless noted, calls follow the shape of the dose curve; as a rule, active = well fitted curve in the direction sought with a large enough effect; inconclusive = small, poorly fitted or top-dose-only effect, or another doubt; inactive = no such curve, though single readings can be large; an effect the other way counts as inactive or inconclusive.

SMILES	JMJD2A Tudor inh	KAT2A inh	HP1b binding inh	BAZ2B inh	PLK1 PBD inh	PI5P4K alpha inh	TbPYK inh	TbPYK ADP-Glo
Cc1ccc(-c2nnc(SCC(=O)Nc3ccccc3F)o2)cc1	-5%	-1%	44%	9%	0%	-1	x	x
CCOc1cc(C(=O)NCC(c2ccc(N(C)C)cc2)N2CCOCC2)cc(OCC)c1OCC (centres undefined)	-25%	-1%	8%	-36%	x	x	x	x
COc1ccc(CCN2C(=O)C=CC2=O)cc1OC	32µM*	x	u	x	6.7µM*	-11	4.5µM*	5.6µM*
Cc1ccc2c(c1)sc[n+]2Cc1ccccc1	28µM*	-5%	21%	71µM*	3µM*	x	-20%	u
COc1cc(/C=C2\SC(c3ccc(C)cc3)=NC2=O)cc(OC)c1O	56µM*	-9%	13µM*	35µM*	-19%	x	35µM*	u
Cc1cccc(Cn2c(C)c(CNC3CCCCC3)c(C(=O)O)c2C)c1	-18%	-3%	15%	-5%	x	x	x	x
N#CC1=C2SCN(Cc3ccccc3)CN2C(=O)CC1c1ccccc1F (centres undefined)	79µM*	-16%	u	-38%	17µM*	-77*	1.8µM*	1.6µM*
Fc1cccc(/C=N/Nc2nccnc2Cl)c1	-19%	-17%	45%	-2%	-22%	u	u	0%
CC(=O)c1cnn(-c2c(Cl)cc(Cl)cc2Cl)c1C	-13%	-3%	36%	-2%	-5%	-2	x	x
CCOC(=O)C1CCN(C(=O)CCC(=O)NNc2nc3ccccc3c3nc(C)nn23)CC1	-1%	-2%	44%	-10%	4%	-5	x	x
Fc1ccc(N2CCN(C(=S)NCC3CCCO3)CC2)cc1 (centres undefined)	-8%	-6%	22%	-2%	-7%	-7	x	x
COC(=O)C1(C(=O)OC)CCCCN(S(=O)(=O)c2ccc(C)cc2)CCC1	x	x	x	x	-6%	-1	x	x
COc1ccccc1N1CSC2=C(C#N)C(c3ccc(SC)cc3)CC(=O)N2C1 (centres undefined)	18µM*	u	22µM*	50µM*	19µM*	-83*	2.5µM*	2.2µM*
CCCN(Cc1cccs1)C(=O)Nc1cc(C)ccc1OC	47%	-4%	88%	22%	x	x	x	x
O=C(N/N=C/c1ccc(N2CCOCC2)o1)c1cccc([N+](=O)[O-])c1	u	-10%	-2%	-28%	u	-3	u	32µM*
CC(C)OC(=O)c1cccc(C(=O)Nc2cccc(NC(=O)c3cccc(C(=O)OC(C)C)n3)n2)n1	-4%	-3%	36%	-2%	-5%	2	x	x
O=C1C(=Cc2cccc(O)c2O)SC(=S)N1CCCN1CCOCC1	x	x	x	x	5.3µM*	-71*	4.5µM*	2.2µM*
Cc1cc(NS(=O)(=O)c2ccc(NC(=O)/C=C/c3ccc(C)o3)cc2)nc(C)n1	22µM*	-22%	-26%	-28%	8.4µM*	u	7.9µM*	11µM*
O=C(O)/C=C/C(=O)c1ccc2c(c1)CCc1ccccc1-2	-33%	-23%	17%	u	6µM*	u	13µM*	16µM*
NC(=O)CCC(C(=O)O)N1C(=O)c2ccc(O)cc2C1=O (centres undefined)	5%	-6%	15%[57 µM]	-3%	u	-7	x	x
O=C(O)c1ccc2nc(-c3ccco3)c(-c3ccco3)nc2c1	25µM*	-17%	u	10µM*	12µM*	u	14µM*	16µM*
NC(=O)CSc1nnc(-c2cccc(S(=O)(=O)N3CCOCC3)c2)n1C1CCCCCC1	u	-3%[0.501 µM]	-9%	-4%	3µM*	u	-13%	-19%
CC1(C)CC(=O)C(C=NCCN2CCNCC2)=C(O)C1	1%	-6%	44%	-2%	-4%	-4	x	x
Cc1ccsc1/C=N/Nc1ncc(Cl)cc1Cl	-24%	-1%	46%	-7%	-8%	8	x	x
Oc1ccc(/C=N/Nc2nccnc2Cl)cc1	-6%[57.1 µM]	-17%	-10%	-2%	-11%	-65*	16µM*	13%
SMILES	JMJD2A Tudor inh	KAT2A inh	HP1b binding inh	BAZ2B inh	PLK1 PBD inh	PI5P4K alpha inh	TbPYK inh	TbPYK ADP-Glo
COc1cc(NC(=O)CN2CCCN(S(=O)(=O)c3ccc(F)cc3)CC2)cc(OC)c1	-21%	3%	26%	-25%	x	x	x	x
Nc1nc2c(F)cccc2s1	-7%	5%	25%	0%	2%	1	x	x
Cn1c(=O)[nH]c(=O)c2c1nc(SCCN1CCCCC1)n2CCCc1ccccc1	u	-4%	-10%	-31%	2.4µM*	-10	3.5µM*	4.5µM*
CC(=O)C1=C(C)NC(SCC(=O)c2ccc(F)cc2)=C(C#N)C1CC(C)C (centres undefined)	13µM*	-19%	26%	-29%	u	-57*	1.1µM*	1.8µM*
COCCCNC(=O)c1c(NC(=O)c2cc(=O)c3ccccc3o2)sc2c1CCCC2	-9%	-16%	55%	24%	x	x	x	x
CCOC(=O)CCc1c(C)nc(SCCCn2c(=O)[nH]c3ccccc32)c(C#N)c1C	28µM*	-19%	25%	-2%	-16%	x	5.6µM*	14µM*
Cc1cc(O)c(-c2cc(O)c(C)cc2O)cc1O	5µM*	16µM*	1.8µM*	50µM*	4.7µM*	-67*	32µM*	11µM*
CN(C(=O)COC(=O)Cc1ccc(Cl)cc1)C1CCCCC1	-8%	0%	24%	x	0%	11	x	x
Cc1ccc(/C=C/c2nc3ccccc3s2)s1	332%	-9%	469%	215%	15%	23	x	x
O=C(c1ccc2ncsc2c1)N1CCCCC1	-11%	-10%	44%	3%	1%	-5	u	u
CN1CCN(C(=O)c2sc(=S)n(-c3ccccc3)c2N)CC1	100µM*	u	u	-7%	1.5µM*	u	0.63µM*	0.89µM*
COc1ccc(OC)c(N=c2ssnc2Cl)c1	u	28µM*	u	25µM*	2.7µM*	-64*	16µM*	14µM*
COc1c(O)cc(O)c2c(=O)cc(-c3ccccc3)oc12	-18%	-4%	44%	x	-1%	-20	x	x

Source: PubChem
